Molecules are shown by their SMILES. In all, about 69,000 compounds went through this assay and about 8,600 (12%) showed an effect of 50% or more. Many of the other results were omitted from the sample, so strong results are more common in it than they were.

Here are results for 58 molecules from ChEMBL document CHEMBL4513216, “Probing the Open Global Health Chemical Diversity Library for Multistage-Active Starting Points for Next-Generation Antimalarials” (ACS Infect Dis, 2020).

The subject of the assay is Plasmodium berghei. As to the kind of experiment: Screen against P. berghei liver stage (PbLuc), transformed with Luciferase, at 10uM. The assay is classed as functional, HepG2. Conditions: tested at 10 uM.
Take `CCCOc1ccc(C(=O)N2CCN3CCNC(=O)C3C2)cc1Cl` (stereo not drawn): the INHIBITION is listed as 18.7%.

`CN1C(=O)[C@@H]2CC[C@H]1CN(C(=O)c1sccc1S(N)(=O)=O)C2`: the INHIBITION was 25.9%.

For the molecule `N#Cc1ccc(Oc2cc(F)c(CN3CCCC3)c(F)c2)nc1`, the INHIBITION was 26%.

Turning to `CCCc1nc2c(c(C)c(C)n2CCN(C)C)c(N)c1CC`, the INHIBITION amounted to 43.8%.

`CC(Oc1cc(Cl)cc(Cl)c1)C(=O)NCCC(=O)N(C)C` (stereo not drawn): the INHIBITION is reported as 30.7%.

For the molecule `CS(=O)(=O)c1cc(Cl)cnc1C1CCN(C(=O)C2CC2)CC1`, the INHIBITION is on record as 15.49%.

Turning to `CCCN1CCC(c2cc(CCOc3ccc(C(F)(F)F)cc3)[nH]n2)C1` (stereo not drawn), the INHIBITION is given as 58%.

With `COc1ccc(C(=O)N2CCOC3(CNCCOC3)C2)c(OC)n1` (stereo not drawn), the INHIBITION is 53.6%.

Take `CCN1C(=O)CCC12CCN(S(=O)(=O)c1ccccc1)CC2`: the INHIBITION is recorded as -2.35%.

Consider `CC(=O)N1CCO[C@@H]2CN(C(=O)c3ccc4ccccc4c3)CC[C@@H]2C1`, for which the INHIBITION came to -57.1%.

With `Cc1ncsc1CN1CCN(C2CCOCC2)CC(C(N)=O)C1` (stereo not drawn), the INHIBITION is reported as 25.6%.

`CCCc1noc(CNC2CCCN(Cc3noc(C4CC4)n3)C2)n1` (stereo not drawn): the INHIBITION was determined as -37.7%.

As for `CNc1nc2cn(CCc3ccc(Cl)cc3)c(=O)c-2c[nH]1`, the INHIBITION is -15.5%.

Take `Cc1nc(CNC(=O)CCCc2cccs2)no1`: the INHIBITION is on record as 35.9%.

With `CNS(=O)(=O)c1cccc(C(C)NCc2ccccc2)c1` (stereo not drawn), the INHIBITION was determined as 11.8%.

As to `COCc1n[nH]c2c1CN(C(=O)c1ccncc1)C2`, the INHIBITION was found to be 21.6%.

As for `Cn1cc(C[C@H]2[C@H](O)CCN2Cc2ccncc2)cn1`, the INHIBITION turned out to be 46.2%.

Turning to `Cc1cc(=O)n2ncnc2n1CC(O)c1ccccc1` (stereo not drawn), the INHIBITION came out at 62.9%.

On to `CS(=O)(=O)N1CCC[C@]2(C[C@@H](Oc3ncccc3F)CO2)C1`, for which the INHIBITION is given as 26.2%.

On to `Cc1nc(C2CCNC2)nc2c1CCC(=O)N2CC(C)C` (stereo not drawn), for which the INHIBITION is recorded as 25.65%.

For `c1csc(CN2CCc3c(CNc4nncs4)cncc3C2)c1`, the INHIBITION came out at 42.7%.

As to `Cc1nc(C(=O)N2CCCC2c2noc(C3CC3)n2)c[nH]1` (stereo not drawn), the INHIBITION came out at 31.8%.

Take `CC(C)C(NC(=O)Cc1ccccc1)C(=O)NCc1ccc(O)nc1` (stereo not drawn): the INHIBITION is given as 0.991%.

For `Cc1cccc(NC(=O)c2[nH]nc(C(C)C)c2Br)n1`, the INHIBITION came out at 65%.

In the case of `O=C(NC1CC1)N1CCc2ccc(=O)n(CC3CC3)c2CC1`, the INHIBITION was -55.2%.

With `Cc1ccc(C(=O)N2CCC3(CC2)COCCN(S(C)(=O)=O)C3)cc1C`, the INHIBITION is reported as -4.88%.

As for `Cc1ccc(CN2CCn3c(C(=O)N(C)C)cnc3C2)cc1`, the INHIBITION was 41.6%.

With `CCN1CC[C@@]2(C(=O)N3CCOCC3)CCN(C(=O)CC(C)C)CC[C@@H]12`, the INHIBITION is 11.2%.

Take `CC(=O)N1CCCCCC1C1CCN(Cc2nc(C(C)C)no2)CC1` (stereo not drawn): the INHIBITION amounted to 8.11%.

For the molecule `CCc1nc(C2CCCN2C(=O)CCCn2cncn2)no1` (stereo not drawn), the INHIBITION is recorded as -59.4%.

On to `Cc1nc(C)n(C2CCCN(C(=O)c3ccnc(N(C)C)c3)C2)n1` (stereo not drawn), for which the INHIBITION is recorded as 14.4%.

Turning to `CN(C)S(=O)(=O)N1CCC2(CC1)CC(Oc1ccccn1)CO2` (stereo not drawn), the INHIBITION was -60.2%.

In the case of `CCn1ccnc1C1CCN(Cc2cccc(C)n2)CC1`, the INHIBITION is reported as 24.2%.

In the case of `CCS(=O)(=O)CC(=O)NC(C)c1ccc(F)cc1F` (stereo not drawn), the INHIBITION came to 47.5%.

Take `Fc1ccccc1CN1C[C@H](OCC2CCOCC2)[C@H]2OCCC[C@H]21`: the INHIBITION is listed as -28.8%.

As to `CS(=O)(=O)N1CCC(NC(=O)COc2cccc(Cl)c2)CC1`, the INHIBITION came out at -35.7%.

For `CNC(=O)[C@H]1C[C@H]2OCC[C@H]2N(Cc2cccc3ccccc23)C1`, the INHIBITION stood at -6.32%.

For the molecule `OCC1CCCN(c2ncnc3c2Cc2ccccc2OC3)C1` (stereo not drawn), the INHIBITION was determined as 32.1%.

For the molecule `CCC(CNC(=O)c1cncc(Br)c1)N1CCc2ccccc2C1` (stereo not drawn), the INHIBITION is 66.3%.

As for `CNC(=O)NC(C)c1nc(-c2ccccc2)c[nH]1` (stereo not drawn), the INHIBITION was -51.8%.

For the molecule `CNC(=O)[C@H]1C[C@@H]2CN(S(=O)(=O)c3cccc(C)c3)C[C@@H]2N1C`, the INHIBITION is on record as 50.7%.

On to `Cc1cc(N2CCC(CO)(CC3CCCCO3)CC2)nc2ccccc12` (stereo not drawn), for which the INHIBITION is given as 53%.

`CCc1nc(NS(=O)(=O)c2ccc(F)cc2C)no1`: the INHIBITION is recorded as -3.16%.

With `COc1ccc(CN2CC[C@H]3[C@H]2CCN3C(=O)c2cnn(C)c2)cc1`, the INHIBITION stood at 39.8%.

As to `O=C1CC2(CCN(CCCO)CC2)CN1Cc1ccc(F)c(F)c1`, the INHIBITION is 36.8%.

For the molecule `CC1c2ncc(Cn3cccn3)n2CCN1Cc1cccnc1` (stereo not drawn), the INHIBITION is -9.26%.

On to `O[C@]12CCNC[C@H]1CN(c1ncccc1Cl)CC2`, for which the INHIBITION is 7.6%.

Consider `Cc1ncc2c(c1CNC(=O)C1(C)CCCO1)CCNC2` (stereo not drawn), for which the INHIBITION was determined as 56.3%.

With `Cc1cc(-c2cnc(NC3CC3)nc2-c2ccc(C)o2)on1`, the INHIBITION is 39.2%.

For the molecule `CC(C)OCCOCc1cccc(NC(=O)NCC(=O)N(C)C)c1`, the INHIBITION is 44.4%.

Turning to `Cc1cccc(CN2CCC3(CCCN(C(=O)c4ccoc4)C3)C2=O)n1` (stereo not drawn), the INHIBITION is on record as -3.52%.

On to `COCCn1nc(C(=O)N(C)Cc2cccnc2)ccc1=O`, for which the INHIBITION came to 6.72%.

For the molecule `Cn1ccnc1CN1CCC2(CC1)CN(c1ccccn1)CCO2`, the INHIBITION was found to be 91.9%.

With `CCNC(=O)c1cnc(Cc2ccc(F)cc2)s1`, the INHIBITION turned out to be 17.4%.

Regarding `COC(C)Cc1nc(-c2cnn3c(C)cc(C)nc23)no1` (stereo not drawn), the INHIBITION was found to be 31.2%.

For the molecule `CC(C)c1ccc(CN2CCC3(CCCN(c4nncs4)C3)C2)cc1` (stereo not drawn), the INHIBITION is reported as 60.4%.

For the molecule `CSc1nc2ccsc2c(=O)n1CC(=O)N(C)c1ccccc1`, the INHIBITION worked out at 36.8%.

Turning to `O=C(c1ccco1)N1CCC12CCN(c1ncc(F)cn1)CC2`, the INHIBITION came to 58%.
